High-throughput results as filed in PubChem BioAssay.
FMDV antiviral = High Throughput Screening for Foot and Mouth Disease Virus Antivirals; FMDV antiviral cell-based qHTS; Potency, µM (highest dose often 57.9 µM), for the others: at the highest dose activity change, negative = inhibition, actives largely listed as inhibitors; 410,000 tested, 1.2% active; AID 1159524, 2015; calls by dose curve; tested in HEK293T cells; further: read-out not given here; potency means the concentration at half of the fitted maximal effect; on the % scale 0 is the no-effect control and ±100 the full control effect; nearly all actives have a fitted effect of over 45% in size
HCMV antiviral = qHTS Assay for inhibitors of the human cytomegalovirus (HCMV); HFF cells, HCMV-luciferase reporter, 72 h; active compounds read low; 410,000 tested, 4.5% active; activity change, negative = inhibition, % at 57.5 µM; in the data active means activity change below about -60%; inconclusive means no clear call, values can overlap the other calls; inactive means above about -39%; further: on the % scale 0 is the no-effect control and ±100 the full control effect
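Human foreskin fibroblasts infected with luciferase-reporter HCMV at MOI 1 PFU/cell, compounds at two doses. Luciferase measured 72 h post infection; normalized to buffer-only basal and Salinomycin (10uM) controls.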
Marburg entry inh = qHTS for inhibitors of binding or entry into cells for Marburg Virus. AID 540276, 2011. Marburg virus pseudotyped entry inhibition, cell reporter. 300,000 tested, 1.8% active. Potency, µM (titrated, usually from 37.8 µM), for inactives: at the highest dose activity change, negative = inhibition, hits mostly inhibitors; calls by dose curve; tested in HEK293 cells; further: potency means the concentration at half of the fitted maximal effect; on the % scale 0 is the no-effect control and ±100 the full control effect
SARS PLP yeast = qHTS of Yeast-based Assay for SARS-CoV PLP; S. cerevisiae expressing SARS-CoV PLpro, growth rescue; 330,000 tested, 0.19% active; Potency, µM (series often up to 32.9 µM), for inactives: at the top dose activity, positive = growth rescue, hits mostly activators; calls by dose curve; further: potency means the concentration at half of the fitted maximal effect; 0% is about no effect; nearly all actives have a fitted effect of over 55% in size
Lassa entry inh = qHTS for Inhibitors of binding or entry into cells for Lassa Virus. Lassa virus pseudotype entry inhibition, cell reporter. Potency, µM (doses to about 37.9 µM), for the others: at the highest dose activity change, negative = inhibition, hits mostly inhibitors. 300,000 tested, 1.2% active. AID 540256, 2011; calls by dose curve; tested in HEK293 cells; further: potency means the concentration at half of the fitted maximal effect; on the % scale 0 is the no-effect control and ±100 the full control effect; nearly all actives have a fitted effect of over 50% in size
HCV inhibitor = qHTS Assay for Inhibitors of Hepatitis C Virus (HCV); Huh7.5.1 HCVcc-Cre infection, luciferase reporter, 44 h; Potency, µM (doses to about 41.8 µM), for the others: at the highest dose activity change, negative = inhibition, most hits filed as inhibitors; 340,000 tested, 3.4% active; active means well fitted inhibition curve with a large enough effect; inconclusive means small, poorly fitted or top-dose-only effect, or another doubt; inactive means no such curve, though single readings can be large or run the other way; further: potency means the concentration at half of the fitted maximal effect; on the % scale 0 is the no-effect control and ±100 the full control effect
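Antiviral activity was scored by luciferase reporter output from cells infected with HCVcc-Cre (~0.5 moi) in presence of compound, 44 h infection period, cells seeded 1,000/well 4 h prior.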
Starred values were filed as active, the others as inactive; ? = inconclusive; · = no result given; + = active, no number; ! = not active in a repeat; [ ] = dose if it differs, or a comment. This is a sample that favours compounds with a hit; in the whole collection about 8% have one here.

SMILES | FMDV antiviral | HCMV antiviral | Marburg entry inh | SARS PLP yeast | Lassa entry inh | HCV inhibitor
Cc1cccc(NC(=O)C2CCN(S(=O)(=O)c3cccc4nsnc34)CC2)n1 | ? | -4 | -20% | 3% | ? | 2%
CCN1C(=NCc2cccc(Cl)c2)NC(c2cccc(C(F)(F)F)c2)C(C(=O)OC)=C1C (stereo unspecified) | · | · | -25%[14.2 µM] | · | -42%[14.3 µM] | ·
CCN(C(=O)c1ccc(=O)[nH]c1)c1c(N)n(Cc2ccccc2)c(=O)[nH]c1=O | -7% | -40 | · | -2% | · | 10%
CCCOc1ccc(-c2nn(-c3ccccc3)cc2C2NC(=O)NC(C)=C2C(=O)OC(C)C)cc1 (stereo unspecified) | -10% | -35 | ? | · | -30%[46.1 µM] | ·
O=C1NC(=O)C2(CCOc3ccc(F)cc32)N1 (stereo unspecified) | · | -4 | · | · | · | ·
COc1ccc(-c2csc(N(CCCN(C)C)C(=O)c3ccccc3C)n2)cc1 | 1% | -61* | ? | 3% | 10µM* | ?
O=C(CN1C2CCCC1CC(NC(=O)C1CCCCC1)C2)Nc1ccccc1C(F)(F)F (stereo unspecified) | ? | -33 | ? | -1% | ? | 10µM*
CCOCCC(=O)Nc1ccc2c(c1)c(=O)n(C)n2Cc1cccc(C(F)(F)F)c1 | 0% | -62* | · | · | · | ·
CCOc1ccc(Cl)cc1CSc1ncn[nH]1 | -25% | -68* | ? | -1% | -6% | ?
O=C(Nc1c(Cl)ccc2nsnc12)c1ccc([N+](=O)[O-])o1 | -26% | -106* | · | -1% | · | ?
O=C(CN1CCN(c2ccccc2)CC1)Nc1ccc(OCc2ccccc2)cc1 | 0% | · | ? | -6% | ? | 11µM*
Cc1cccc(-n2ccnc2SCC(=O)Nc2nnc(C)s2)c1 | -12% | -1 | · | 6% | · | ?
CCCOc1ccc(C(=O)Nc2ccc3nn(-c4ccc(OC)c(Cl)c4)nc3c2)cc1 | 0% | 0 | · | · | 8%[46.1 µM] | ·
Cc1ccc2nc(C(F)(F)F)c(C#N)c(N)c2c1 | -26% | -107* | -20% | -10% | 0% | 25µM*
S=C1N(c2ccccc2)C(c2ccccc2)N2CCCN12 (stereo unspecified) | -11% | 50 | -1% | 3% | 18µM* | 10%
O=S(c1ccccc1O)S(=O)c1ccccc1O (stereo unspecified) | 2% | -26 | 2%[46.1 µM] | · | -24%[46.1 µM] | 10µM*
COc1ccc(C=CC(=O)c2ccc(OC)c(OC)c2O)cc1OC | ? | 19 | ? | · | ? | -20%
COC(=O)C(C)(C)ONC(=O)Nc1ccc(C)cc1 | 26% | 21 | ? | 12% | 26% | 9%
CCOc1ccc(NC(=O)CSc2nc3nc4c(cc3c(=O)n2CC)COC(C)(C)C4)cc1 | -15% | -27 | -6%[46.1 µM] | 1% | -16%[46.1 µM] | 3.2µM*
Cc1oc(=O)c(NC(=O)c2ccc(Cl)cc2)cc1C(=O)c1ccccc1 | ? | -33 | ? | -29% | 23µM* | ?
O=S(=O)(c1ccc(F)cc1)N1CCN=C1SCc1cccnc1 | -5% | -67* | · | 4% | · | 6%
Cc1[nH]n(-c2ccccc2)c(=O)c1N=Nc1nccs1 | 4% | -96* | ? | -30% | ? | ?
Cc1cccc(C(=O)NC(=S)NNC(=O)c2ccc(Cl)cc2)c1 | ? | -84* | ? | -41% | ? | ?
C=C(C)C(=O)Nc1ccc2c(c1)OCCOCCOCCO2 | -6% | 6 | 11µM* | -1% | -5%[46.1 µM] | -4%
CCOC(=O)c1ccc(NC(=O)c2sc3ccccc3c2Cl)cc1 | 37% | 114 | · | · | 23%[46.1 µM] | ·
SMILES | FMDV antiviral | HCMV antiviral | Marburg entry inh | SARS PLP yeast | Lassa entry inh | HCV inhibitor
C/C(=N\NC(=S)NCc1ccccc1)c1ccc2ccccc2c1 | -6% | -24 | ? | 25% | 2.3µM* | ?
CC(=O)c1cnn(-c2nc3c(C)cccc3s2)c1C | 40% | -99* | 0% | -4% | ? | 4%
CCOc1ccc(-c2nc(Cn3c(=O)cc(C)c4c(C)nn(-c5ccc(C)cc5)c43)c(C)o2)cc1 | 36% | 27 | · | · | 14%[46.1 µM] | ·
CC(C)c1ccc(C2C3=C(CC(C)(C)CC3=O)NC3=C2C(=O)c2ccccc23)cc1 (stereo unspecified) | -1% | -72* | ? | -4% | ? | 11µM*
Cc1cc(N2CCCC2=O)ccc1S(=O)(=O)NCCOc1ccccc1 | -1% | -68* | ? | 1% | ? | ?
O=C(NNC(=O)c1ccc(NC(=O)c2ccccc2)cc1)Nc1ccccc1 | -6% | -62* | · | 0% | · | 1%
O=S(=O)(c1cc(F)ccc1F)N1CCC2(CC1)OCCO2 | -13% | -28 | · | -4% | · | 12%
O=c1c(OC2OC(CO)C(O)C(O)C2O)c(-c2ccc(O)c(O)c2)oc2cc(O)cc(O)c12 (stereo unspecified) | -21% | 8 | 15µM* | · | 0% | -11%[8.37 µM]
COc1cccc(-n2c(=O)c3sc4ccccc4c3n(CC(=O)Nc3ccc(F)cc3F)c2=O)c1 | 1% | -70* | 9%[46.1 µM] | · | 0%[46.1 µM] | ·
COC(=O)C1=C(C)N=C2SC(C#N)=C(N)N2C1c1ccc(OC)cc1 (stereo unspecified) | 0% | 33 | -20% | -7% | -17% | 19%
CCn1c2ccccc2c2cc(NC(=O)COC(=O)Cc3cn4ccsc4n3)ccc21 | -12% | 16 | -8% | 3% | -1% | 5.6µM*
COCCC(C(=O)Oc1c(C(C)(C)C)cc(C)cc1C(C)(C)C)c1ccccc1 (stereo unspecified) | -30% | -1 | · | -5% | · | 8%
CCn1c(CSc2nc(C)cc(C)n2)nnc1SCC(=O)Nc1nc(-c2ccccc2)cs1 | -28% | -1 | ? | -4% | 21% | ?
COc1ccc2c(c1)CCc1c(C(=O)Nc3c(C)nn(Cc4c(Cl)cccc4Cl)c3C)noc1-2 | -14% | -92* | -21%[46.1 µM] | · | 17%[46.1 µM] | ·
Cc1cc(C)n([C@@H]2CCCC[C@H]2OC(=O)c2ccccc2)n1 | · | · | -7%[46.1 µM] | · | · | ·
CSc1c(N(C)C)c(=O)c1=S | · | -27 | · | · | · | ·
Cc1ccc(S(=O)Cc2nc(-c3ccc(C(=O)NC(C)c4ccccc4)cc3)oc2C)cc1 (stereo unspecified) | -30% | -23 | · | · | -14%[46.1 µM] | ·
CC(NC(=O)Cn1c(NCCO)nc2ccccc21)C1CC2CCC1C2 (stereo unspecified) | -14% | -15 | 0% | -1% | 3% | -15%
CC(C)C[C@H]1CN([C@@H](Cc2ccc(O)cc2)CN2CCCC2CN2C(=S)NC[C@@H]2Cc2ccccc2)C(=S)N1CC1CCCCC1 (stereo partly specified) | -20% | -12 | · | · | · | ·
CCc1ccc2[nH]c(=O)c(CN(Cc3ccc(OC)cc3)Cc3nnnn3CCOC)cc2c1 | ? | -12 | 14µM* | 5% | ? | -11%
